From PubChem BioAssay
TIM10 inh: inhibits growth of TIM10 yeast strain; inhibition, % at 10 µM; AID 463195; S. cerevisiae TIM10 strain growth, BacTiter-Glo luminescence, 24 h; 330,000 tested, 1.4% active;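 active = inhibition of 40% or more at the single tested concentration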;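 note: wild-type TIM10 isogenic control strain grown at permissive 25 °C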
tim23-1 inh: growth inhibitors of tim23-1 mutant yeast; S. cerevisiae tim23-1 growth, BacTiter-Glo luminescence, 24 h; inhibition, % at 20 µM; 330,000 tested, 1.3% active;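 active = growth inhibition of the mutant yeast at or above 50%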;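 note: temperature-sensitive mutant grown at 25 °C; plate controls were DMSO-treated mutant yeast for no effect and medium wells lacking yeast for full effect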
SKKanGAS inh: SKKanGAS growth inhibition; S. pyogenes SKKanGAS, kanamycin growth, BacTiter-Glo, 6 h; inhibition, % at 7.5 µM; 300,000 tested, 1.3% active; AID 1662;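 active = mean replicate score, as percent of positive control median, at least 50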;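 note: strain carries kanamycin resistance gene driven by streptokinase promoter and grows in 40 µg/ml kanamycin; loss of luminescence reflects streptokinase promoter inhibition or plain growth inhibition; 0% = median of DMSO wells and 100% = positive control at its reference dose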
tim10-1 inh: inhibits growth of tim10-1 mutant yeast; S. cerevisiae tim10-1 ts strain growth, BacTiter-Glo, 24 h; inhibition, % at 20 µM; 330,000 tested, 2.2% active; AID 463190;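 active = inhibition of at least 40%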;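 note: mutant grown at 25 °C; 0% = DMSO wells with yeast and 100% = wells holding no yeast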
NALP3 yeast inh: blocks the NALP3 inflammasome reconstituted in yeast; Yeast reconstituted NLRP3/ASC/caspase-1, beta-gal luminescence, 24 h; inhibition, % at 10 µM; 330,000 tested, 0.39% active;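 active = inhibition of 50% or more; inactive = inhibition below 50%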;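 note: plate controls were induced DMSO wells for no effect and uninduced yeast grown without galactose for full effect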
NALP1 inh: inhibitors of NALP1 inflammasome in yeast | S. cerevisiae NALP1/ASC/caspase-1 growth, X-gal OD620, 72 h | inhibition, % at 10 µM | 280,000 tested, 0.61% active; in the data active = inhibition mostly above about 24%, no sharp cut-off; inactive = mostly below about 32%
tim10-1 conf: tim10-1 yeast growth inhibition, confirmed. S. cerevisiae tim10-1 ts strain growth, BacTiter-Glo, 24 h. shares compounds with tim10-1 inh. AID 463213. inhibition, % at 20 µM. 7,400 tested, 56% active;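 active = inhibition of yeast growth at or above a set limit in either of two repeat tests at 20 µM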;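 note: tim10-1 mutant grown at permissive 25 °C to find synthetic lethal compounds; 0% = DMSO yeast wells and 100% = medium wells without yeast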
* marks the source's active call; other numbers are inactive results; . = not tested or not shown. An excerpt weighted towards active compounds, which were near 4.9% of everything screened.

SMILES	TIM10 inh	tim23-1 inh	SKKanGAS inh	tim10-1 inh	NALP3 yeast inh	NALP1 inh	tim10-1 conf
COC(=O)/C(=C\Nc1ccc(Oc2ccc(F)cc2F)nc1)NC(=O)c1ccccc1	-16	-18	2	-8	15	24	.
COc1ccc(Sc2nc(-c3ccccn3)ncc2OC)cc1	30	43	11	27	28	2	.
Cc1ncc(CN2CCCC(C(=O)Nc3ccc(-c4cccc(F)c4)cc3)C2)cn1 (stereo not given)	26	36	-2	32	-12	19	.
Cc1ccc(S(=O)(=O)/C(C#N)=C/c2c[nH]c3ccccc23)cc1	30	35	-3	49*	9	-9	24
CCCNC(=S)N1CCN(c2nc(-c3ccc(C)cc3)cs2)CC1	24	19	27	13	18	-8	.
Cc1ccc(-c2csc3nc[nH]c(=O)c23)cc1C	22	39	-3	41*	25	24	27
Cc1cc(NC(=O)c2oc3ccccc3c2C)ccc1-n1cnnn1	35	38	1	42*	28	8	-3
CCN(CC)c1ccc(-c2nnc(SCC(=O)Nc3ccccc3C#N)n2-c2ccccc2)cc1	20	30	28	42*	9	-3	20
O=C(c1ccc(Cl)cc1)[C@@H]1[C@@H]2C(=O)N(c3ccccc3)C(=O)[C@@H]2C2c3ccccc3C=NN21 (stereo not given in full)	15	41	-1	40*	-7	34	23
Cc1c(C)c2ccc(Oc3ccc([N+](=O)[O-])cc3C(F)(F)F)c(C)c2oc1=O	19	22	6	40*	3	5	23
CC[C@@H](C)[C@H](NC(=O)OC(C)(C)C)c1nnc(S(=O)(=O)Cc2cc(C)ccc2C)o1	35	43	52*	52*	15	-4	57*
O=C(Nc1ccc(N2CCN(C(=O)c3cccs3)CC2)cc1)c1cccc(F)c1	32	34	-3	48*	9	14	33*
Cc1ccc(NC(=O)NCC2CC2(Cl)Cl)cc1 (stereo not given)	-23	4	4	-16	23	19	.
O=C(CN1C(=O)NC2(CCCCCCC2)C1=O)NCc1ccccc1	2	14	.	3	1	.	.
O=C(NC1CCCCC1)N1CCN(c2nc(-c3ccccc3)cs2)CC1	20	41	-2	45*	23	10	30
CCOC(=O)Nc1sc(C)nc1-c1ccccc1	-7	0	-8	-21	-7	-43	.
Cc1ccc(F)c([C@H]2[C@@H]3C=CCC[C@@]3(C)C(=O)N2Cc2ccccc2)c1	40	47	19	45*	-41	-4	42*
COc1ccc2oc(C(=O)Nc3ccc(N4CCOCC4)cc3)c(C)c2c1	-7	7	0	-5	20	.	.
Cc1ccc(NC(=O)CCC(=O)N/N=C/c2cc([N+](=O)[O-])ccc2O)cc1	12	-8	3	-3	14	26	.
CCc1ccc(-n2cc(-c3ccc([N+](=O)[O-])cc3)[nH]c2=S)cc1	31	35	4	33	15	-4	.
CCc1sc(N(C(=O)Cc2ccccc2)c2ccccc2)nc1-c1ccccc1	-1	3	25	19	19	17	.
CCN(CC)c1ccc(NC(=O)CCCCCN2C(=O)c3ccccc3C2=O)cc1	33	43	-4	46*	10	-8	42*
Cc1cc(C)n2nc(SCc3c(F)cccc3Cl)nc2n1	26	42	20	48*	18	17	33*
O=C(CNC(=O)c1cccs1)OCC(=O)c1ccc2ccccc2c1	38	25	2	40*	-2	-4	15
Cc1ccc(NC(=O)C(C)N2C(=O)C3C4CC(C(Br)C4Br)C3C2=O)cc1 (stereo not given)	24	19	5	48*	-5	8	32*
SMILES	TIM10 inh	tim23-1 inh	SKKanGAS inh	tim10-1 inh	NALP3 yeast inh	NALP1 inh	tim10-1 conf
O=C(CNC(=S)N(Cc1ccccc1F)C1CCCCC1)NCCCN1CCOCC1	-33	5	.	17	2	-4	.
C=CCNC(=O)CN(Cc1ccccc1)S(=O)(=O)c1ccccc1	-5	9	12	11	27	-2	.
Cc1nn(-c2ccccc2)c(Cl)c1/C=N/Nc1ccc(S(=O)(=O)Nc2ccccc2C(=O)O)cc1[N+](=O)[O-]	5	31	119*	42*	11	-10	36*
O=C(COc1cccc2cccnc12)N1CCc2ccccc2C1	27	19	6	23	17	3	.
COc1cc(OC)cc(C(=O)NC(=S)NNC(=O)Cc2cccs2)c1	15	-39	70*	40*	23	-2	11
COc1ccc(C2CC(c3ccccc3)=NN2C(=S)Nc2ccccc2)cc1 (stereo not given)	29	19	-7	26	3	-8	.
CCN(CC)S(=O)(=O)c1ccc(NC(=O)c2cnccn2)cc1	5	10	-3	4	14	-2	.
CC(C)(C)c1ccc(/C=C(\C#N)C(=O)NCCN2CCOCC2)cc1	32	43	-1	40*	15	-2	33*
CC(=O)Nc1ccc(NC(=O)c2nc(S(=O)(=O)Cc3cccc(C)c3)ncc2Cl)cc1	19	24	3	3	15	6	.
CCN(C(=O)COC(=O)CCCOc1ccccc1)c1c(N)n(Cc2ccccc2)c(=O)[nH]c1=O	4	-4	.	-3	-6	.	.
CCn1c(CSc2nc3ccccc3s2)n[nH]c1=S	33	33	3	42*	18	3	32*
Cc1cccc(C)c1OCC(O)Cn1c2ccccc2c2ccccc21 (stereo not given)	31	10	88*	45*	21	10	5
Brc1cc2c(cc1Br)OCCOCCOCCOCCO2	0	21	-8	22	-1	-4	.
Cc1ccc(N2C(=O)C3Sc4[nH]c(=O)sc4C(c4ccccc4)C3C2=O)cc1 (stereo not given)	25	25	.	37	16	0	.
Nc1cc(=O)[nH]c(SCCSc2cc(Cl)ccc2Cl)n1	-3	12	11	20	8	38	.
NC(=O)c1oc2ccccc2c1NC(=O)c1nc2ccccc2s1	16	11	-6	25	15	3	.
CCc1ccccc1NC(=O)CC1CS(=O)(=O)CC1CC(=O)Nc1ccccc1CC (stereo not given)	6	-1	-3	11	5	21	.
COc1ccc(NC(=O)C2CCCCN2S(=O)(=O)c2ccc(F)cc2)c(OC)c1 (stereo not given)	34	31	0	44*	4	1	29
O=[N+]([O-])c1ccc(NS(=O)(=O)N2CCOCC2)cc1	5	8	.	-9	25	.	.
CCOc1ccc(C(CC(=O)O)NC(=O)COc2ccc3ccccc3c2)cc1OC (stereo not given)	0	5	7	12	8	10	.
CCOc1cc(CC(=O)N[C@@H](CC(C)C)c2ccccc2N2CCCCC2)ccc1C(=O)O	9	5	16	5	7	0	.
